# Results published in PubChem BioAssay (NCI).
# About 83,000 compounds went through this panel and 20% of them were active in at least one assay; those are over-represented in the sample as a whole.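 Values shown are percent growth following 48 h exposure of cells in 96-well plates to a single concentration of compound; below 10 was considered active.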 Unmarked numbers belong to inactive results. The source made the active and inactive calls.
# System: UO-31 renal
# Assay: NCI-60 one-dose screen, 48 h (100 = growth as untreated, 0 = no growth, -100 = all killed)
# Details: 10 µM unless noted
row,SMILES,growth
1,CS(=O)(=O)OCC(COS(C)(=O)=O)C(c1ccccc1)c1ccccc1,91.2%
2,CC(=O)c1cc2c(N)c(C(=O)Nc3cccc(Cl)c3)sc2nc1C,78.7%
3,ClC1c2ccccc2CCc2ccccc21,60%
4,CCOC(=O)C(C)(CSSCC(C)(NC(=O)c1ccc2ccccc2c1)C(=O)OCC)NC(=O)c1ccc2ccccc2c1 (stereo unspecified),80.6%
5,COc1ccccc1S(=O)(=O)Nc1ccc2c3c(cc(-c4ccoc4)nc13)C(=O)N2C,39.9%
6,CN1CCN(Cn2nc(-c3cc(Cl)cc(Cl)c3Cl)n(/N=C/c3ccc(Cl)cc3)c2=S)CC1,88%
7,Cc1ccn2cc(Cc3cc(=O)oc4c3ccc3ccccc34)c(=O)nc2c1,80.2%
8,C=C1C(=O)O[C@H]2[C@H]1CC/C(COC(=O)c1ccc(Br)cc1)=C\CC[C@@]1(C)O[C@@H]21,-89.8% (active)
9,COc1cc2ncnc(Oc3ccc(NC(=O)Nc4ccc(CN5CCOCC5)c(C(F)(F)F)c4)c4ccccc34)c2cc1OC,-11.9% (active)
10,Cc1cccc(NC(=O)CCc2ccc(N3C(N)=NC(N)=NC3(C)C)cc2)c1,115%
11,CN(C)c1ncc(C#Cc2c(F)cccc2F)c2ccccc12,54.8%
12,O=C(NC(=S)Nc1ccc(Cl)cc1)c1ccccc1,83.1%
13,COc1cc2nc(C(=O)N3CCCCC3)cc(Nc3ccccc3)c2cc1OC,82.4%
14,Oc1ccc(O)c(-[n+]2ccccc2)c1,94%
15,COc1cc2c(/C=C3/C(=O)Nc4ccc(O)cc43)c(Cl)n(Cc3cc(OC)c(OC)c(OC)c3)c2cc1C,-0.307% (active)
16,N#Cc1c(N)nc2c(c1N)C(c1ccc(Cl)cc1)C1=C(CCCC1=O)N2c1sc2c(c1C#N)CCCC2 (stereo unspecified),95.9%
17,COc1ccc2c(c1)nnn1c3ncccc3c(N=O)c21,-99.3% (active)
18,COc1cc(NC(C)CCCN2C(=O)c3ccccc3C2=O)c2nc(C)ccc2c1OC (stereo unspecified),98.1%
19,O=C(Nc1ccc(F)cc1)Nc1ccc(Cl)c([N+](=O)[O-])c1,8.43% (active)
20,COc1cc(/C=C/C(=O)c2c(C)n([O-])c3cc(C)c(C)cc3[n+]2=O)cc(OC)c1OC,14.2%
21,CCC1S/C(=N\N=C(/C)c2cccs2)N(c2ccccc2)C1=O (stereo unspecified),110%
22,O=C(Nc1cccc([N+](=O)[O-])c1)c1ccc2ccccc2c1O,49.8%
23,CC(C)(C)OC(=O)N1CCN(CCn2cc(C(F)(F)F)c3c(Cl)ncnc32)CC1,-80.8% (active)
24,COc1cc(NC(C)CCCN2C(=O)c3ccccc3C2=O)c2ncccc2c1OC (stereo unspecified),59.4%
25,CSc1nc(N)nc2c1ncn2C,94.6%
26,O=C1C(SCCO)=C(SCCO)C(=O)N1c1ccc(-c2ccccc2)cc1,-96.5% (active)
27,OCc1cnccc1NC12CC3CC(CC(C3)C1)C2,90.1%

# System: TK-10 renal
# Assay: as above
# Details: 10 µM unless noted
row,SMILES,growth
1,COc1ccccc1N1CCN(CC(O)COc2c(Br)c(Br)c(Br)c3c2OC(C)(C)C3)CC1 (stereo unspecified),40.5%
2,CC(=O)N[C@@H](CNC(=O)c1cc(NC(=O)c2cc(NC(=O)c3cc(NC(=O)c4nccn4C)cn3C)cn2C)cn1C)CC(=O)Nc1cn(C)c(C(=O)Nc2cc(C(=O)Nc3cc(C(=O)Nc4cc(C(=O)NCCCN(C)CCCNC(=O)c5cccc(C(=O)O)c5)n(C)c4)n(C)c3)n(C)c2)n1,93.1%
3,O=[N+]([O-])c1ccc(NS(=O)(=O)c2cc(Cl)ccc2Cl)c2ccccc12,75.8%
4,CN1CCN(C(=O)/C=C/c2ccc([N+](=O)[O-])o2)CC1,159%
5,CCn1cc(/C=C2\Oc3cc(OCC#N)ccc3C2=O)c2cc(OC)ccc21,74.2%
6,S=c1ssnc1-c1ccccn1,40.1%
7,COc1ccc2c(c1)nnc1c3cccnc3[nH]c21,11.8%
8,COc1cccc(/C=N/C(=S)NC2(C)C3CCC(C3)C2(C)C)c1O (stereo unspecified),85.9%
9,CC1(C)Cc2c(Br)c(Br)c(Br)c(OCC(O)CN3CCN(c4ccccn4)CC3)c2O1 (stereo unspecified),66%
10,O=C1OC(c2ccc(-c3ccccc3)cc2)=C/C1=C/C=C/c1ccccc1,107%
11,CCCCCn1ncc(-c2c(O)c(O)cc3c(O)c(-c4c(C)cc5c(-c6cnn(CCCCC)n6)c(O)c(O)cc5c4O)c(C)cc23)n1,10.2%
12,CCC1S/C(=N\N=C(/C)c2cc3ccccc3o2)N(c2ccccc2)C1=O (stereo unspecified),108%
13,CS(=O)(=O)OCC(COS(C)(=O)=O)C(c1ccccc1)c1ccccc1,110%
14,CC(=O)c1cc2c(N)c(C(=O)Nc3cccc(Cl)c3)sc2nc1C,90.4%
15,ClC1c2ccccc2CCc2ccccc21,101%
16,CCOC(=O)C(C)(CSSCC(C)(NC(=O)c1ccc2ccccc2c1)C(=O)OCC)NC(=O)c1ccc2ccccc2c1 (stereo unspecified),103%
17,COc1ccccc1S(=O)(=O)Nc1ccc2c3c(cc(-c4ccoc4)nc13)C(=O)N2C,37.5%
18,CN1CCN(Cn2nc(-c3cc(Cl)cc(Cl)c3Cl)n(/N=C/c3ccc(Cl)cc3)c2=S)CC1,94.6%
19,Cc1ccn2cc(Cc3cc(=O)oc4c3ccc3ccccc34)c(=O)nc2c1,124%
20,C=C1C(=O)O[C@H]2[C@H]1CC/C(COC(=O)c1ccc(Br)cc1)=C\CC[C@@]1(C)O[C@@H]21,8.28% (active)

row,SMILES,growth
1,COc1cc2ncnc(Oc3ccc(NC(=O)Nc4ccc(CN5CCOCC5)c(C(F)(F)F)c4)c4ccccc34)c2cc1OC,12.7%
2,Cc1cccc(NC(=O)CCc2ccc(N3C(N)=NC(N)=NC3(C)C)cc2)c1,82.5%
3,CN(C)c1ncc(C#Cc2c(F)cccc2F)c2ccccc12,112%
4,O=C(NC(=S)Nc1ccc(Cl)cc1)c1ccccc1,117%
5,COc1cc2nc(C(=O)N3CCCCC3)cc(Nc3ccccc3)c2cc1OC,98.6%
6,Oc1ccc(O)c(-[n+]2ccccc2)c1,100%
7,COc1cc2c(/C=C3/C(=O)Nc4ccc(O)cc43)c(Cl)n(Cc3cc(OC)c(OC)c(OC)c3)c2cc1C,25.8%
8,N#Cc1c(N)nc2c(c1N)C(c1ccc(Cl)cc1)C1=C(CCCC1=O)N2c1sc2c(c1C#N)CCCC2 (stereo unspecified),89.2%
9,COc1ccc2c(c1)nnn1c3ncccc3c(N=O)c21,-15.1% (active)
10,COc1cc(NC(C)CCCN2C(=O)c3ccccc3C2=O)c2nc(C)ccc2c1OC (stereo unspecified),98.8%
11,O=C(Nc1ccc(F)cc1)Nc1ccc(Cl)c([N+](=O)[O-])c1,16.6%
12,COc1cc(/C=C/C(=O)c2c(C)n([O-])c3cc(C)c(C)cc3[n+]2=O)cc(OC)c1OC,77%
13,CCC1S/C(=N\N=C(/C)c2cccs2)N(c2ccccc2)C1=O (stereo unspecified),114%
14,O=C(Nc1cccc([N+](=O)[O-])c1)c1ccc2ccccc2c1O,91.5%
15,CC(C)(C)OC(=O)N1CCN(CCn2cc(C(F)(F)F)c3c(Cl)ncnc32)CC1,115%
16,COc1cc(NC(C)CCCN2C(=O)c3ccccc3C2=O)c2ncccc2c1OC (stereo unspecified),93.6%
17,CSc1nc(N)nc2c1ncn2C,93.5%
18,O=C1C(SCCO)=C(SCCO)C(=O)N1c1ccc(-c2ccccc2)cc1,-57.8% (active)
19,OCc1cnccc1NC12CC3CC(CC(C3)C1)C2,99.1%
